Read-out in assay [1]: Plasminogen Activator Inhibitor-1 (PAI1), SERPINE1 (gene 5054)
Description: BSK_BF4T_PAI1: BioMAP Diversity Plus: BF4T Assay for Plasminogen Activator Inhibitor-1 (PAI1) Biomarker Activity (AID 2284273). To be noted: primary human bronchial epithelial cells with fibroblasts. In outline:
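PAI-1 levels quantified by ELISA 24 h post-dosing in bronchial epithelial cell plus dermal fibroblast cultures. Signal gain referenced to DMSO baseline. Sulforhodamine B total-protein staining of parallel wells checked cytotoxicity.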

Assay [2] is described as follows: BSK_BF4T_SRB: Viability Assessment in the BioMAP Diversity Plus: BF4T Assay (AID 2284274). Particulars: primary human bronchial epithelial cells with fibroblasts. The method, boiled down: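 Cytotoxicity measured as total protein: cells fixed with 10% TCA, stained with 0.1% SRB, read at 560 nm. Bronchial epithelial/dermal fibroblast co-culture, 24 h after dosing, with positive-direction fitting relative to DMSO.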

Read-out in assay [3]: urokinase Plasminogen Activator (uPA), PLAU (gene 5328)
Description: BSK_BF4T_uPA: BioMAP Diversity Plus: BF4T Assay for urokinase Plasminogen Activator (uPA) Biomarker Activity (AID 2284275). To be noted: primary human bronchial epithelial cells with fibroblasts. In outline:
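uPA levels measured by ELISA at 24 hours in BF4T cultures (bronchial epithelial cells plus dermal fibroblasts) and compared with DMSO; cytotoxicity tracked in parallel cultures by sulforhodamine B staining.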

Read-out in assay [4]: Matrix Metallopeptidase 9 (MMP9), MMP9 (gene 4318)
Description: BSK_BF4T_MMP9: BioMAP Diversity Plus: BF4T Assay for Matrix Metallopeptidase 9 (MMP9) Biomarker Activity (AID 2284276). To be noted: primary human bronchial epithelial cells with fibroblasts. The method, boiled down: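 MMP-9 levels were measured by ELISA after 24 h exposure of bronchial epithelial cell/dermal fibroblast co-cultures, with DMSO as baseline. Parallel cultures were stained with 0.1% SRB after TCA fixation, read at 560 nm, to flag overt cytotoxicity.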

Read-out in assay [5]: Intercellular Adhesion Molecule 1 (ICAM1), ICAM1 (gene 3383)
In words: BSK_BE3C_ICAM1: BioMAP Diversity Plus: BE3C Assay for Intercellular Adhesion Molecule 1 (ICAM1) Biomarker Activity (AID 2284278).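 Further: cell-surface ICAM-1 protein level quantified by ELISA.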 Particulars: primary human bronchial epithelial cells. In outline: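 ICAM-1 quantified by ELISA and fitted against DMSO baseline, 24 h post-dosing in BE3C cultures of primary human lung bronchial epithelial cells. Cytotoxicity checked in parallel cultures by total protein SRB staining.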

Read-out in assay [6]: Interferon-inducible T-cell alpha chemoattractant (ITAC), CXCL11 (gene 6373)
In words: BSK_BE3C_ITAC: BioMAP Diversity Plus: BE3C Assay for Interferon-inducible T-cell alpha chemoattractant (ITAC) Biomarker Activity (AID 2284279). To be noted: primary human bronchial epithelial cells. The method, boiled down:
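The assay measures I-TAC levels by ELISA in human primary bronchial epithelial cell cultures 24 hours after chemical treatment. Values reflect signal increase over the DMSO baseline.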

Read-out in assay [7]: Interleukin-8 (IL8), CXCL8 (gene 3576)
In words: BSK_BE3C_IL8: BioMAP Diversity Plus: BE3C Assay for Interleukin-8 (IL8) Biomarker Activity (AID 2284280). To be noted: primary human bronchial epithelial cells. The method, boiled down: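 Dose human bronchial epithelial cells with chemical; incubate 24 h; quantify IL-8 by ELISA; fit response upward versus DMSO controls.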

Read-out in assay [8]: Epidermal growth factor receptor (EGFR), EGFR (gene 1956)
Description: BSK_BE3C_EGFR: BioMAP Diversity Plus: BE3C Assay for Epidermal growth factor receptor (EGFR) Biomarker Activity (AID 2284281). To be noted: primary human bronchial epithelial cells. In outline: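 ELISA read-out of EGFR levels on human bronchial epithelial primary cells collected 24 h post-dosing. DMSO served as negative control and baseline for gain-of-signal fitting.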

Read-out in the next assay: KRT18 (gene 3875)
Description: BSK_BE3C_Keratin818: BioMAP Diversity Plus: BE3C Assay for Keratin 818 Biomarker Activity (AID 2284282). Particulars: primary human bronchial epithelial cells. The method, boiled down: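 ELISA readout of Keratin 8/18 in human primary bronchial epithelial cultures after 24 h chemical exposure, DMSO baseline. Parallel SRB staining (0.1%, TCA-fixed, 560 nm) served as cytotoxicity check.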

Read-out in assay [9]: Matrix Metallopeptidase 9 (MMP9), MMP9 (gene 4318)
Description: BSK_BE3C_MMP9: BioMAP Diversity Plus: BE3C Assay for Matrix Metallopeptidase 9 (MMP9) Biomarker Activity (AID 2284283). Particulars: primary human bronchial epithelial cells. In outline:
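Human primary bronchial epithelial cells exposed 24 h to compound. MMP9 quantified by ELISA. SRB total-protein staining of parallel cultures assesses cytotoxicity. Positive-direction fit relative to DMSO.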

Read-out in assay [10]: Plasminogen activator inhibitor-1 (PAI1), SERPINE1 (gene 5054)
Description: BSK_CASM3C_PAI1: BioMAP Diversity Plus: CASM3C Assay for Plasminogen activator inhibitor-1 (PAI1) Biomarker Activity (AID 2284284). To be noted: primary human coronary artery smooth muscle cells.

Read-out in assay [11]: Monocyte Chemoattractant Protein-1 (MCP1), CCL2 (gene 6347)
Description: BSK_hDFCGF_MCP1: BioMAP Diversity Plus: hDFCGF Assay for Monocyte Chemoattractant Protein-1 (MCP1) Biomarker Activity (AID 2284285). Particulars: primary human foreskin fibroblasts. In outline: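 MCP-1 ELISA readout was taken 24 hours after dosing primary human dermal fibroblasts in the hDFCGF system, with DMSO as baseline. Parallel sulforhodamine B staining of total protein tracked overt cytotoxicity.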

Read-out in assay [12]: Vascular cell adhesion molecule 1 (VCAM1), VCAM1 (gene 7412)
In words: BSK_IMphg_VCAM1: BioMAP Diversity Plus: IMphg Assay for Vascular cell adhesion molecule 1 (VCAM1) Biomarker Activity (AID 2284286). Particulars: primary human endothelial cells with macrophages. The method, boiled down: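 ELISA read-out of VCAM-1 on venular endothelial cell/macrophage co-cultures at 24 h post-treatment, with DMSO as baseline and positive-direction fitting. Parallel sulforhodamine B total-protein staining (560 nm) served as the overt cytotoxicity measure.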

Read-out in assay [13]: Intercellular Adhesion Molecule 1 (ICAM1), ICAM1 (gene 3383)
Description: BSK_hDFCGF_ICAM1: BioMAP Diversity Plus: hDFCGF Assay for Intercellular Adhesion Molecule 1 (ICAM1) Biomarker Activity (AID 2284287). To be noted: primary human foreskin fibroblasts. In outline:
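ICAM-1 ELISA readout 24 h after dosing, DMSO as baseline, in human dermal foreskin fibroblast cultures. Cytotoxicity checked in parallel wells by SRB staining (0.1% SRB, 10% TCA fixation, 560 nm).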

Read-out in another assay: CD40, CD40 (gene 958)
Description: BSK_IMphg_CD40: BioMAP Diversity Plus: IMphg Assay for CD40 Biomarker Activity (AID 2284288). To be noted: primary human endothelial cells with macrophages. The method, boiled down:
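ELISA read-out of cell-surface CD40 at 24 h in human venular endothelial cell/macrophage co-cultures. Activity fitted in the positive direction against DMSO; parallel SRB staining (560 nm) gauges overt cytotoxicity.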

Read-out in assay [14]: TIMP metallopeptidase inhibitor 2 (TIMP2), TIMP2 (gene 7077)
Description: BSK_hDFCGF_TIMP2: BioMAP Diversity Plus: hDFCGF Assay for TIMP metallopeptidase inhibitor 2 (TIMP2) Biomarker Activity (AID 2284289). To be noted: primary human foreskin fibroblasts. The method, boiled down: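 Primary human foreskin fibroblasts in the hDFCGF system, dosed for 24 h; TIMP-2 level measured by ELISA, fitted in the positive direction against DMSO; cytotoxicity checked in parallel by sulforhodamine B total protein staining.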

Read-out in assay [15]: Interleukin-1 alpha (IL1a), IL1A (gene 3552)
Description: BSK_IMphg_IL1a: BioMAP Diversity Plus: IMphg Assay for Interleukin-1 alpha (IL1a) Biomarker Activity (AID 2284290). Particulars: primary human endothelial cells with macrophages. The method, boiled down:
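IL-1α is quantified by ELISA at 24 h in the endothelial/macrophage IMphg co-culture, with gain of signal fitted relative to DMSO. Parallel SRB total-protein staining flags overt toxicity.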

Read-out in assay [16]: E-selectin (Homo sapiens) (UniProt P16581)
In words: BSK_IMphg_ESelectin: BioMAP Diversity Plus: IMphg Assay for Eselectin Biomarker Activity (AID 2284291). Particulars: primary human endothelial cells with macrophages. In outline: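 Analysed against DMSO baseline in the positive fitting direction, this endpoint is an ELISA read of E-selectin. It comes from human venular endothelial cells co-cultured with macrophages, sampled 24 h post-dose.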

Read-out in assay [17]: Interleukin-8 (IL8), CXCL8 (gene 3576)
Description: BSK_IMphg_IL8: BioMAP Diversity Plus: IMphg Assay for Interleukin-8 (IL8) Biomarker Activity (AID 2284277). To be noted: primary human endothelial cells with macrophages. The method, boiled down:
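IL-8 levels were measured by ELISA 24 h after dosing in primary human venular endothelial cell–macrophage cultures, referenced to DMSO; parallel SRB staining monitored overt cytotoxicity.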

The nature of assay [18]: BSK_IMphg_SRB: Viability Assessment in the BioMAP Diversity Plus: IMphg Assay (AID 2284292).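 Further: measured one day after compound addition.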 Particulars: primary human endothelial cells with macrophages. In outline:
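SRB viability endpoint: cultures of human endothelial cells plus macrophages fixed with 10% TCA, stained with 0.1% SRB, read at 560 nm 24 h post-dosing. Only gain-of-signal fitted, relative to DMSO.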

The values below come from PubChem BioAssay (EPA / NIEHS).

The structures appear in SMILES notation. Some structures have more than one record in an assay (separate samples or runs), and their calls can disagree. Activity calls are given as the source filed them. How the source made its calls: active means hit-call score of the fitted dose curve at least 0.9, where 1 is the maximum; inactive means score below 0.9.

Sequence of E-selectin (Homo sapiens) (P16581 whole entry, looked up): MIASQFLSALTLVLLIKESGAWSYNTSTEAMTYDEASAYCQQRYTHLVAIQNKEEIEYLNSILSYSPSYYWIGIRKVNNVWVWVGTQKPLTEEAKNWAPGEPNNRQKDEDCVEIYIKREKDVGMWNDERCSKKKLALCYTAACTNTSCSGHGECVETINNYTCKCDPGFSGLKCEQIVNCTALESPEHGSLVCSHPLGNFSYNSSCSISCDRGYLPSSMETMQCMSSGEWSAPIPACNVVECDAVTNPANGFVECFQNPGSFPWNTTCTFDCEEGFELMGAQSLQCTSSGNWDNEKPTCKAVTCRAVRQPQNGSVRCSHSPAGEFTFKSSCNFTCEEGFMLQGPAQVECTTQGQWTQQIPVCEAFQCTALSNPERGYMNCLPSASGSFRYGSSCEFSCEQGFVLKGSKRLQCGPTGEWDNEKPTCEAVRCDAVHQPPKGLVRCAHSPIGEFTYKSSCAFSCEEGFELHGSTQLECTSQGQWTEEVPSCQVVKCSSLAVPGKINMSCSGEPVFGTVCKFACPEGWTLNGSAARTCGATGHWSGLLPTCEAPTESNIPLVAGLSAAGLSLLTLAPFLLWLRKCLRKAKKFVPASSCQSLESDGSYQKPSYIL

Turning to `O=C(O)C(F)(F)C(F)(F)C(F)(F)OC(F)(C(F)(F)F)C(F)(F)F`, the outcome in assay [1], in assay [2], in assay [3], in [4], in [5] and in assay [6] was inactive. Moreover, the result (in assay [7]; in assay [8]; with KRT18 (gene 3875); in assay [9]; in assay [10]; in [11]) was inactive. The outcome in [12] was “inactive”; in [13], “inactive”; with CD40, CD40 (gene 958), “inactive”; in assay [14] it was “inactive”; in [15], “inactive”; in assay [16], “inactive”. The AC50 in [9] was 6.87 µM (active).

As for `O=C(Cl)C(F)(F)C(F)(F)C(F)(F)C(F)(F)C(F)(F)C(F)(F)F`, the outcome in assay [1], in assay [2], in assay [3], in [4], in [5] and in assay [6] was inactive. In addition, the outcome (in [7]; in assay [8]; in the assay with KRT18 (gene 3875); in assay [9]; in assay [10]; in [11]) was inactive. The outcome in assay [12] was “inactive”; in assay [13], “inactive”; with CD40, CD40 (gene 958) it was “inactive”; in [14], “inactive”; in assay [15] it was “inactive”.

Turning to `NC(=O)C(F)(F)C(F)(F)C(F)(F)F`, the result in assay [2], in assay [3], in assay [4], in [17], in assay [5] and in assay [6] was inactive. The outcome (in [7]; in [8]; with KRT18 (gene 3875); in assay [9]; in assay [10]; in [11]) was inactive. Moreover, the outcome in assay [12] is “inactive”; in assay [13] it was “inactive”; with CD40, CD40 (gene 958) it was “inactive”; in assay [14], “inactive”; in [15], “inactive”.

Turning to `O=S(=O)(O)CCC(F)(F)C(F)(F)C(F)(F)C(F)(F)C(F)(F)C(F)(F)C(F)(F)C(F)(F)F`, the result in assay [2], in assay [3], in assay [4], in [5], in assay [6] and in assay [7] was inactive. Also, the outcome (in assay [8]; in the assay with KRT18 (gene 3875); in [9]; in assay [10]; in assay [11]; in assay [12]) was inactive. In addition, the outcome in assay [13] is “inactive”; with CD40, CD40 (gene 958) it was “inactive”; in assay [14], “inactive”; in assay [15], “inactive”; in assay [18], “inactive”. The AC50 in assay [7] is 20.4 µM (active); in assay [13], 22.4 µM (active); with CD40, CD40 (gene 958) it was 20.9 µM (active).

Consider `FC(F)(F)C(F)(F)C(F)(F)CC1CO1` (stereo unspecified), for which the outcome in assay [2], in assay [3], in assay [4], in assay [17], in [5] and in [6] was inactive. Besides, the result (in [7]; in assay [8]; with KRT18 (gene 3875); in [9]; in [10]; in assay [11]) was inactive. The outcome was “inactive” in assay [12]; “inactive” in [13]; “inactive” in the assay with CD40, CD40 (gene 958); “inactive” in [14]; “inactive” in assay [15]. Further, in [14], the AC50 was 1.97 µM (active).
